According to PubChem BioAssay (EPA / NIEHS):
Values joined by “and” are separate entries in the source; they are usually repeats but may differ in a detail not shown here. Equal values may be shown once. More than one record can exist for a structure, and the calls need not agree. Active and inactive are the calls of the source. Rule for the calls: active = hit-call score of the fitted dose curve at least 0.9, where 1 is the maximum; inactive = score below 0.9.

Legend:
[1] = read-out: Interferon-gamma inducible Protein 10 (IP10), CXCL10 (gene 3627); test: BSK_hDFCGF_IP10: BioMAP Diversity Plus: hDFCGF Assay for Interferon-gamma inducible Protein 10 (IP10) Biomarker Activity (AID 2283053); conditions: primary human foreskin fibroblasts; actives raise or lower the signal
Procedure, shortened: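 Primary foreskin fibroblasts, human; 24 h compound exposure; IP-10 by ELISA; bidirectional fit vs DMSO.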

[2] = read-out: Urokinase-type plasminogen activator receptor (uPAR), PLAUR (gene 5329); test: BSK_CASM3C_uPAR: BioMAP Diversity Plus: CASM3C Assay for Urokinase-type plasminogen activator receptor (uPAR) Biomarker Activity (AID 2283054); conditions: primary human coronary artery smooth muscle cells; actives raise or lower the signal;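 note: cell-surface uPAR protein level quantified by ELISA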
[3] = read-out: Vascular cell adhesion molecule 1 (VCAM1), VCAM1 (gene 7412); test: BSK_CASM3C_VCAM1: BioMAP Diversity Plus: CASM3C Assay for Vascular cell adhesion molecule 1 (VCAM1) Biomarker Activity (AID 2283055); conditions: primary human coronary artery smooth muscle cells; actives raise or lower the signal;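 note: VCAM-1 protein level quantified by ELISA on the cells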
[4] = read-out: Collagen III, COL3A1 (gene 1281); test: BSK_hDFCGF_CollagenIII: BioMAP Diversity Plus: hDFCGF Assay for Collagen III Biomarker Activity (AID 2283056); conditions: primary human foreskin fibroblasts; actives raise or lower the signal
Procedure, shortened: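 Cells: human foreskin fibroblasts, primary. Dosing followed by 24 h incubation, then ELISA for collagen III. Both increases and decreases scored relative to DMSO.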

[5] = read-out: Epidermal growth factor receptor (EGFR), EGFR (gene 1956); test: BSK_hDFCGF_EGFR: BioMAP Diversity Plus: hDFCGF Assay for Epidermal growth factor receptor (EGFR) Biomarker Activity (AID 2283057); conditions: primary human foreskin fibroblasts; actives raise or lower the signal
Procedure, shortened: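 hDFCGF system, primary human foreskin fibroblasts; compound 24 h; EGFR measured by ELISA; DMSO = negative control/baseline; bidirectional fitting.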

[6] = read-out: Interleukin-8 (IL8), CXCL8 (gene 3576); test: BSK_hDFCGF_IL8: BioMAP Diversity Plus: hDFCGF Assay for Interleukin-8 (IL8) Biomarker Activity (AID 2283058); conditions: primary human foreskin fibroblasts; actives raise or lower the signal
Procedure, shortened: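 IL-8 levels from compound-treated primary human fibroblasts were read by ELISA at 24 h, with DMSO serving as baseline for bidirectional fitting.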

[7] = BSK_hDFCGF_Proliferation: Cell Proliferation Assessment in the BioMAP Diversity Plus: hDFCGF Assay (AID 2283059); conditions: primary human foreskin fibroblasts;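 note: curves fitted for both rise and fall of signal versus DMSO baseline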
Procedure, shortened: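 This proliferation readout used SRB total-protein staining of human foreskin fibroblasts […], normalized to DMSO with bidirectional curve fitting.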

[8] = read-out: Macrophage colony-stimulating factor (MCSF), CSF1 (gene 1435); test: BSK_hDFCGF_MCSF: BioMAP Diversity Plus: hDFCGF Assay for Macrophage colony-stimulating factor (MCSF) Biomarker Activity (AID 2283060); conditions: primary human foreskin fibroblasts; actives raise or lower the signal
Procedure, shortened: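 M-CSF levels, determined by ELISA, are taken at 24 h after dosing human skin fibroblasts. Responses in either direction are fitted with DMSO serving as the baseline.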

[9] = BSK_hDFCGF_SRB: Viability Assessment in the BioMAP Diversity Plus: hDFCGF Assay (AID 2283061); conditions: primary human foreskin fibroblasts;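 note: cells exposed to compound for 24 h before the read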
Procedure, shortened: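 Cells were dosed with test chemical, cultured 24 h, fixed with 10% TCA, then stained with 0.1% SRB and read at 560 nm. The fibroblasts were human foreskin primary cells, and DMSO served as baseline.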

[10] = read-out: Monokine induced gamma interferon (MIG), CXCL9 (gene 4283); test: BSK_hDFCGF_MIG: BioMAP Diversity Plus: hDFCGF Assay for Monokine induced gamma interferon (MIG) Biomarker Activity (AID 2283063); conditions: primary human foreskin fibroblasts; actives raise or lower the signal
Procedure, shortened: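 MIG signal, determined by ELISA, reflects 24 h chemical exposure of human skin primary fibroblasts. DMSO serves as negative control and baseline.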

[11] = read-out: Vascular cell adhesion molecule 1 (VCAM1), VCAM1 (gene 7412); test: BSK_hDFCGF_VCAM1: BioMAP Diversity Plus: hDFCGF Assay for Vascular cell adhesion molecule 1 (VCAM1) Biomarker Activity (AID 2283065); conditions: primary human foreskin fibroblasts; actives raise or lower the signal;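 for AC50: VCAM-1 protein level quantified by ELISA after 24 h chemical exposure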
Procedure, shortened: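 Cells are dosed, cultured for 24 h, then VCAM-1 is quantified by ELISA; signal increases and decreases are both fitted relative to DMSO.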

[12] = read-out: Plasminogen activator inhibitor-1 (PAI1), SERPINE1 (gene 5054); test: BSK_hDFCGF_PAI1: BioMAP Diversity Plus: hDFCGF Assay for Plasminogen activator inhibitor-1 (PAI1) Biomarker Activity (AID 2283066); conditions: primary human foreskin fibroblasts; actives raise or lower the signal
Procedure, shortened: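 Primary dermal fibroblasts (human foreskin), hDFCGF system; compound 24 h; PAI-1 by ELISA; bidirectional fit vs DMSO control.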

[13] = read-out: Intercellular Adhesion Molecule 1 (ICAM1), ICAM1 (gene 3383); test: BSK_KF3CT_ICAM1: BioMAP Diversity Plus: KF3CT Assay for Intercellular Adhesion Molecule 1 (ICAM1) Biomarker Activity (AID 2283067); conditions: primary human keratinocytes with fibroblasts; actives raise or lower the signal
Procedure, shortened: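 Dose the keratinocyte/fibroblast co-culture, wait 24 h, measure ICAM-1 by ELISA, then fit increases or decreases against DMSO. Cytotoxicity is checked in parallel cultures by SRB total-protein staining.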

[14] = read-out: Interferon-gamma inducible Protein 10 (IP10), CXCL10 (gene 3627); test: BSK_KF3CT_IP10: BioMAP Diversity Plus: KF3CT Assay for Interferon-gamma inducible Protein 10 (IP10) Biomarker Activity (AID 2283068); conditions: primary human keratinocytes with fibroblasts; actives raise or lower the signal
Procedure, shortened: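 Signal is secreted/surface IP-10 by ELISA in a human primary skin co-culture of keratinocytes and foreskin fibroblasts, taken 24 h post-dosing; DMSO served as negative control.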

[15] = BSK_KF3CT_SRB: Viability Assessment in the BioMAP Diversity Plus: KF3CT Assay (AID 2283069); conditions: primary human keratinocytes with fibroblasts;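 note: total protein by sulforhodamine B staining as a cytotoxicity measure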
Procedure, shortened: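 Human primary keratinocyte plus foreskin fibroblast co-culture exposed to chemicals for 24 h. Total protein measured by 0.1% sulforhodamine B staining after 10% TCA fixation, read at 560 nm; bidirectional fitting versus DMSO baseline.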

[16] = read-out: TIMP metallopeptidase inhibitor 2 (TIMP2), TIMP2 (gene 7077); test: BSK_KF3CT_TIMP2: BioMAP Diversity Plus: KF3CT Assay for TIMP metallopeptidase inhibitor 2 (TIMP2) Biomarker Activity (AID 2283071); conditions: primary human keratinocytes with fibroblasts; actives raise or lower the signal
Procedure, shortened: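 Cells: human keratinocytes co-cultured with foreskin fibroblasts. Treat with chemical, 24 h. Measure TIMP-2 by ELISA; fit curves bidirectionally vs DMSO baseline.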

[17] = read-out: Transforming growth factor beta 1 (TGFb1), TGFB1 (gene 7040); test: BSK_KF3CT_TGFb1: BioMAP Diversity Plus: KF3CT Assay for Transforming growth factor beta 1 (TGFb1) Biomarker Activity (AID 2283072); conditions: primary human keratinocytes with fibroblasts; actives raise or lower the signal
Procedure, shortened: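 Primary human skin cells (keratinocytes, foreskin fibroblasts) were co-cultured, exposed to test chemical and sampled at 24 h. TGF-b1 levels were measured by ELISA and fitted bidirectionally relative to DMSO.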

[18] = read-out: Matrix Metallopeptidase 1 (MMP1), MMP1 (gene 4312); test: BSK_hDFCGF_MMP1: BioMAP Diversity Plus: hDFCGF Assay for Matrix Metallopeptidase 1 (MMP1) Biomarker Activity (AID 2283064); conditions: primary human foreskin fibroblasts; actives raise or lower the signal
Procedure, shortened: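 Primary human foreskin fibroblasts in the hDFCGF system were dosed with test chemical, and MMP1 was measured by ELISA 24 h later. Values come from bidirectional curve fitting against the DMSO baseline.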

[19] = read-out: Interleukin-1 alpha (IL1a), IL1A (gene 3552); test: BSK_KF3CT_IL1a: BioMAP Diversity Plus: KF3CT Assay for Interleukin-1 alpha (IL1a) Biomarker Activity (AID 2283070); conditions: primary human keratinocytes with fibroblasts; actives raise or lower the signal
Procedure, shortened: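 Human keratinocyte plus foreskin fibroblast primary co-culture, sampled 24 h after chemical dosing. IL-1a measured by ELISA; responses fitted bidirectionally against DMSO baseline (negative control), so gain or loss of signal both count.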

[20] = read-out: TIMP metallopeptidase inhibitor 1 (TIMP1), TIMP1 (gene 7076); test: BSK_hDFCGF_TIMP1: BioMAP Diversity Plus: hDFCGF Assay for TIMP metallopeptidase inhibitor 1 (TIMP1) Biomarker Activity (AID 2283062); conditions: primary human foreskin fibroblasts; actives raise or lower the signal
Procedure, shortened: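 Fibroblasts from human foreskin are treated with test chemical and harvested at 24 h. TIMP-1 is quantified by ELISA, and gain or loss of signal is scored against DMSO.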

Measured: AC50

CCC(C)(CC)c1cc(NC(=O)c2c(OC)cccc2OC)on1
not listed: [18] | [19] | [20]
inactive: all other assays above

ClC1=C(Cl)[C@]2(Cl)[C@@H]3[C@@H](Cl)[C@H]4O[C@H]4[C@@H]3C1(Cl)C2(Cl)Cl
active: [7] 5.9 µM | [9] 5.55 µM
not listed: [20]
inactive: all other assays above

ClC1=C(Cl)[C@]2(Cl)[C@@H]3[C@@H]4C[C@@H]([C@H]5O[C@@H]45)[C@@H]3[C@@]1(Cl)C2(Cl)Cl
active: [7] 8.97 µM
inactive: all other assays above

NS(=O)(=O)C(F)(F)C(F)(F)C(F)(F)C(F)(F)C(F)(F)C(F)(F)C(F)(F)C(F)(F)F
inactive: [2] | [3] | [5]
active: [1] 20 µM and 9.33 µM and 8.26 µM | [2] 46.6 µM and 42.5 µM | [3] 11.4 µM and 16.7 µM | [4] 12.6 µM and 10.8 µM and 9.02 µM | [7] 12.2 µM and 18.3 µM and 19.5 µM | [8] 14.8 µM and 8.52 µM and 8.29 µM | [9] 26.9 µM and 55 µM and 47.2 µM | [10] 29.4 µM and 9.34 µM and 11 µM | [18] 30.7 µM and 15.3 µM and 17.5 µM | [11] 17.3 µM and 9.88 µM and 7.69 µM | [12] 27.7 µM and 15.4 µM and 21.1 µM | [13] 32 µM and 43.5 µM and 54 µM | [14] 13 µM and 32.4 µM and 37.3 µM | [15] 30.1 µM and 45.6 µM and 21.4 µM | [16] 26 µM and 40.7 µM and 44.4 µM | [17] 9.43 µM

Nc1ccc(-c2ccc(N)cc2)cc1
not listed: [18] | [19] | [20]
inactive: all other assays above

CCOCCOC(C)=O
not listed: [18]
inactive: all other assays above

Clc1ccc(C(c2ccccc2Cl)C(Cl)(Cl)Cl)cc1 (stereo not given)
active: [1] 7.73 µM | [2] 25.6 µM | [3] 11.7 µM | [4] 6.51 µM | [7] 6.94 µM | [8] 8.37 µM | [9] 6.8 µM | [20] 9.41 µM | [10] 18.5 µM | [18] 9.47 µM | [11] 6.32 µM | [12] 5.83 µM | [13] 22.8 µM | [14] 10 µM | [15] 21.1 µM | [16] 19 µM | [17] 19.1 µM
inactive: [5]

CCCCCCCCCC[N+](C)(C)CCCCCCCCCC
active: [1] 2.44 µM | [2] 3.56 µM | [3] 5.15 µM | [4] 1.76 µM | [5] 1.22 µM | [6] 3.01 µM | [7] 0.154 µM | [8] 2.04 µM | [9] 1.81 µM | [20] 2 µM | [10] 2.95 µM | [11] 3.39 µM | [12] 1.58 µM | [13] 10.7 µM | [14] 6.12 µM | [15] 5.41 µM | [19] 6.82 µM | [16] 4.71 µM | [17] 3.03 µM

Cc1ccc(O)c(C)c1
active: [7] 12.4 µM
not listed: [18] | [19] | [20]
inactive: all other assays above

COc1ccc(O)c(C(C)(C)C)c1
active: [4] 3.97 µM and 8.37 µM
inactive: [1] | [2] | [3] | [4] | [5] | [7] | [8] | [9] | [20] | [10] | [18] | [11] | [12] | [13] | [14] | [15] | [16] | [17]

CC#Cc1cc(C)nc(Nc2ccccc2)n1
not listed: [19] | [20]
inactive: all other assays above

Cc1ccccc1CO[C@@H]1C[C@@]2(C(C)C)CC[C@]1(C)O2
not listed: [18] | [19]
inactive: all other assays above
